# The whole screen tested about 360,000 compounds, of which about 160 (0.044%) were called active. Cut-off read from the data, not from the text of the source: active = survival enhancement above about 18%; inactive = the rest. What follows is part of a selection rich in actives, with near analogues and random picks from the rest.
# Experiment: enhancers of single-cell hiPSC survival, primary screen, ATPlite luminescence (AID 602274);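 note: cells exposed to compounds for 16 hours before the ATP read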
# Details: at 20 µM, hits give high values, 100% = ROCK inhibitor wells, 0% = DMSO
row,SMILES,survival enhancement
1,CCCCN(C(=O)c1ccc2ccccc2c1)c1c(N)n(CCCC)c(=O)[nH]c1=O,-0.4% (inactive)
2,O=C(Nc1ccc(N2CCOCC2)nc1)c1c(F)cccc1F,-0.6% (inactive)
3,CNC(=O)c1nnc(Cc2ccc(Cl)cc2)o1,0.3% (inactive)
4,COc1ccc(OC)c(CCNC(=O)CCn2ccc3cc(S(=O)(=O)N4CCCC4)ccc32)c1,-0.3% (inactive)
5,CC1CCN(C(=O)/C(=C\c2ccccc2F)NC(=O)c2ccccc2)CC1,-0.6% (inactive)
6,COc1ccccc1NC(=O)N1CCCC1C(=O)NCc1cccs1 (centres undefined),-0.5% (inactive)
7,CC(C)C(C)(C#N)NC(=O)CSc1nc2scc(-c3ccccc3)c2c(=O)[nH]1 (centres undefined),-0.3% (inactive)
8,Cc1nc(C(F)(F)F)ccc1C(=O)N1CCC1(C)C(=O)NS(=O)(=O)c1ccc(F)cc1F (centres undefined),-1.2% (inactive)
9,CCOC(=O)C1=CCC2C(=O)N(Cc3ccccc3)C(=O)C12 (centres undefined),-0.2% (inactive)
10,CN1CCN(C(=O)c2ccc(-c3cc4nc(NCc5cccnc5)n(C)c(=O)c4s3)cc2)CC1,-0.7% (inactive)
11,N=C1C(=O)OCC1c1ccccc1NC(=O)CN1CCCCC1 (centres undefined),-0.4% (inactive)
12,CN(C)S(=O)(=O)c1ccc(N2CCCC2)c(C(=O)Nc2ccc(Br)cc2F)c1,-0.6% (inactive)
13,CCc1nc2ccccc2n(CCOCCOCCn2c(=O)c(CC)nc3ccccc32)c1=O,2.6% (inactive)
14,COC(=O)c1ccc(NC(=S)Nc2cccc(C)n2)cc1,0.3% (inactive)
15,O=[n+]1c2c(n([O-])c3cc(Br)ccc31)CCC2,3.1% (inactive)
16,O=C(N/N=C1\CCSC1)c1cc(Cl)ccc1O,1.9% (inactive)
17,Cc1ccc(NC(=O)c2cnc(SCC(=O)NCC3CCCO3)n(C)c2=O)cc1 (centres undefined),1.7% (inactive)
18,COc1cc(C(=O)NC(=S)NCc2ccco2)cc(OC)c1OC,-1.8% (inactive)
19,CN(Cc1ccc(F)cc1)C(=O)COc1ccc2ccccc2c1,-0.4% (inactive)
20,CC(=O)c1ccccc1NC(=O)COC(=O)C1COc2ccccc2O1 (centres undefined),-0.2% (inactive)

row,SMILES,survival enhancement
1,NNC(=O)c1cnn(-c2ccccc2)c1C(F)(F)F,-0.5% (inactive)
2,CCN(CC)C(=O)Oc1ccc(OC(=O)N(CC)CC)cc1,-2.3% (inactive)
3,C[C@H](CO)N1C[C@H](C)[C@@H](CN(C)C(=O)C2CCCCC2)OCc2cnnn2CCCC1=O,5.1% (inactive)
4,C=CC(COCc1ccccc1)N(CC(=O)OC)S(=O)(=O)c1cc(Br)ccc1OC (centres undefined),-0.4% (inactive)
5,CCOc1ccc(OCC)c(NC(=O)C(NS(=O)(=O)c2ccc3c(c2)oc(=O)n3C)C(C)C)c1 (centres undefined),-3.4% (inactive)
6,O=C(Nc1ccncc1)c1c(F)cccc1F,39.6% (active)
7,Cc1ccc(Nc2c(O)nc[nH]c2=O)cc1C,0.4% (inactive)
8,O=C(NCc1ccccc1)C1=C[C@@H](c2ccccc2)C[C@@H](OCCCCO)O1,-2.5% (inactive)
9,Cc1ccc(S(=O)(=O)N2CCOCC2)cc1NC(=O)COC(=O)c1cnccn1,-1.4% (inactive)
10,O=C1CC2(CCCC2)C(=O)N1CN1CCN(S(=O)(=O)c2ccc(F)cc2F)CC1,-0.8% (inactive)
11,Cn1c(=O)c2c(nc(Br)n2CCSc2nc3ccccc3o2)n(C)c1=O,1.6% (inactive)
12,O=c1[nH]cccc1-c1nc2ccccc2n1Cc1ccc(Cl)cc1,1.9% (inactive)
13,Cc1cc(=O)n2nc(N3CCCC(C(=O)NCCC4=CCCCC4)C3)sc2n1 (centres undefined),1.7% (inactive)
14,O=C(CN1C(=O)c2cccnc2Oc2ccc(Cl)cc21)Nc1ccc(F)cc1,-2% (inactive)
15,Cc1nccn1-c1ccc(NC(=O)[C@H]2O[C@@H](n3cnc4c(N)ncnc43)[C@H](O)[C@@H]2O)cc1,1.4% (inactive)
16,COc1cc(OC)cc(-c2c(C#Cc3ccsc3)c3cc(-c4ccc(SC)cc4)ccc3n2C)c1,1.4% (inactive)
17,COc1ccc(CCNC(=O)CN2C(=O)COc3ccc(S(=O)(=O)N4CCCC4)cc32)cc1OC,0.4% (inactive)
18,COc1ccc(-n2nnnc2SCc2nc(N)nc(N3CCOCC3)n2)cc1,-2.1% (inactive)
19,CCOC(=O)C1(Cc2cccc(OC)c2)CCCN(S(=O)(=O)c2cccnc2)C1 (centres undefined),1.2% (inactive)
20,O=C(NCc1ccccc1CN1CCCC1)c1cccc(S(=O)(=O)Nc2ccc(F)cc2)c1,-0.3% (inactive)

row,SMILES,survival enhancement
1,COc1ccc(N2C(=O)/C(=C\c3ccco3)N=C2SCC(N)=O)cc1Cl,-1.3% (inactive)
2,CCNC(=O)N1CCCC(C(=O)c2ccc(-c3ccccc3)cc2)C1 (centres undefined),1.4% (inactive)
3,CCc1ccc([C@@H]2CC(=O)[C@@H]3CN(S(=O)(=O)c4ccc(C)cc4)[C@H](c4ccc(Cl)cc4)C[C@@H]3N2S(=O)(=O)c2ccc(C)cc2)cc1,0.5% (inactive)
4,CC1CCCC(NC(=O)COC(=O)c2ccccc2C(=O)N(C)C2CCCCC2)C1C (centres undefined),0.8% (inactive)
5,CC(=O)Nc1ccc(S(=O)(=O)Oc2ccc(/C=N/N=C3/NC(=O)C(CC(=O)O)S3)cc2)cc1 (centres undefined),2% (inactive)
6,Cc1nc2ccccc2nc(=O)c1NNc1ccc([N+](=O)[O-])cc1,-1.5% (inactive)
7,Cc1nc(CNS(=O)(=O)c2ccc(Oc3ccccc3)cc2)cs1,-0.6% (inactive)
8,C[n+]1ccccc1C1CCCC/C1=N\Nc1ccc([N+](=O)[O-])cc1[N+](=O)[O-] (centres undefined),-1.7% (inactive)
9,CC1(C)CC(N(Cc2ccccc2)C(=O)Cc2ccccc2)CCO1 (centres undefined),-0.5% (inactive)
10,CC1CCCCC1NC(=O)Cn1c(=O)cnc2ccccc21 (centres undefined),-0.7% (inactive)
11,COc1cccc(CNC(=O)CN2C(=O)NC(Cc3ccccc3)(c3ccccc3)C2=O)c1 (centres undefined),-1.1% (inactive)
12,O=C(Nc1cccc2cccnc12)c1ccc2sc([C@H]3C[C@H](O)[C@@H](CO)O3)nc2c1,-1.8% (inactive)
13,C=CCc1cccc2cc(C(=O)NC3CCCC3)c(=O)oc12,0.2% (inactive)
14,CCCOC(=O)CC1C(=O)NCCN1Cc1ccc(F)cc1 (centres undefined),0.4% (inactive)
15,CCN(CC)c1ccc(C(=O)c2cnc(/N=C/N(C)C)s2)cc1,-0.3% (inactive)
16,O=C(O)c1ccc([N+](=O)[O-])cc1Sc1ccsc1,6.3% (inactive)
17,Cc1noc(C)c1NC(=O)Nc1ccc2c(c1)C(=O)N([C@H](C)CO)C[C@H](C)[C@@H](CN(C)C(=O)Nc1ccc(C(F)(F)F)cc1)O2,-1.8% (inactive)
18,N#C/C(=C/c1cccc([N+](=O)[O-])c1)c1nnc2n1CCCCC2,32.2% (active)
19,Cc1ccc(C(=O)N/C(=C\c2ccco2)C(=O)NC2CCS(=O)(=O)C2)cc1 (centres undefined),-0.5% (inactive)

# From PubChem BioAssay AID602274 (Sanford-Burnham Center for Chemical Genomics, 2012)
